Measurements taken from PubChem BioAssay (EPA / NIEHS).
Inconclusive results are not listed. Activity calls are given as the source filed them. How the source made its calls, unless noted: active means hit-call score of the fitted dose curve at least 0.9, where 1 is the maximum; inactive means score below 0.9.

Tests used:
[1] = TOX21_p53_BLA_p2_viability: Viability Assessment in the Tox21 HCT-116 p53 Agonism Beta-lactamase Assay, Phase 2 (AID 2283591; active means hit-call score of the fitted dose curve at least 0.9, where 1 is the maximum;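 further: compound exposure lasted 16 h at 37 °C; actives lower the ATP signal meaning cytotoxicity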)
Procedure, shortened: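 HCT116 p53-bla cells, 4000/well, dosed after 5 h plating (217-fold dilution of DMSO stocks) and incubated 16 h at 37C. Viability taken as cellular ATP by CellTiter-Glo luminescence after 30 min RT; signal loss marks cytotoxicity.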

[2] = molecular target: Cellular tumor antigen p53 (Homo sapiens) (UniProt P04637); assay: TOX21_p53_BLA_p2_ratio: Tox21 HCT-116 p53 Agonism Beta-lactamase Assay, Ratio, Phase 2 (AID 2283592; active means hit-call score of the fitted dose curve at least 0.9, where 1 is the maximum)
Chain of Cellular tumor antigen p53 (Homo sapiens) (P04637 whole entry, looked up): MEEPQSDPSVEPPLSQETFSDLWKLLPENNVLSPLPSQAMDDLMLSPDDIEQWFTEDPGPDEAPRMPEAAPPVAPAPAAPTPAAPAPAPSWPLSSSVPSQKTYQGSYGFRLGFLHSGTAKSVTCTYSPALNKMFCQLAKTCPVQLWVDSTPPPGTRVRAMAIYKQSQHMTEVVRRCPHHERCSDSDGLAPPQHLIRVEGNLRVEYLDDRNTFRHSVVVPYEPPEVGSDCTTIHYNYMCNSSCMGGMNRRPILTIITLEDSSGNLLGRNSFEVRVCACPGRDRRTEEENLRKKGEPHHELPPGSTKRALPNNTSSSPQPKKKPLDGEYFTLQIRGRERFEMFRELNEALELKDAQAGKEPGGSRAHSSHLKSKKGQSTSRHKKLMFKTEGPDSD
Procedure, shortened: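 Human colon HCT116 cells with an inducible p53 beta-lactamase reporter are exposed to test chemicals for 16 h at 37C. Reporter induction is read as the 460/530 nm emission ratio after CCF4-AM loading, normalized to DMSO.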

[3] = TOX21_p53_BLA_p3_viability: Viability Assessment in the Tox21 HCT-116 p53 Agonism Beta-lactamase Assay, Phase 3 (AID 2283593; active means hit-call score of the fitted dose curve at least 0.9, where 1 is the maximum;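 further: cells exposed to compound for 16 h before reading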)
Procedure, shortened: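 HCT116 cells, 4000/well, dosed 5 h after plating by pin transfer (217-fold dilution from DMSO stock) and incubated 16 h at 37C, 5% CO2. Viability read as ATP luminescence with CellTiter-Glo after 30 min at room temperature.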

[4] = molecular target: Cellular tumor antigen p53 (Homo sapiens) (UniProt P04637); assay: TOX21_p53_BLA_p3_ratio: Tox21 HCT-116 p53 Agonism Beta-lactamase Assay, Ratio, Phase 3 (AID 2283596; active means hit-call score of the fitted dose curve at least 0.9, where 1 is the maximum)
Procedure, shortened: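 HCT116 p53-bla cells (4000/well) given compound in DMSO (217-fold dilution) after 5 h, incubated 16 h at 37C. CCF4-AM substrate 2 h at room temperature; 460/530 nm emission ratio, gain fitted against DMSO.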

[5] = TOX21_p53_BLA_p4_viability: Viability Assessment in the Tox21 HCT-116 p53 Agonism Beta-lactamase Assay, Phase 4 (AID 2283597; active means hit-call score of the fitted dose curve at least 0.9, where 1 is the maximum;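 further: hits lower the luminescence signal meaning cytotoxicity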)
Procedure, shortened: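 Luminescent ATP readout (CellTiter-Glo, 30 min, room temperature) in the same wells as the p53 bla ratio. HCT116 cells were treated for 16 h at 37C with DMSO-dissolved compounds.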

[6] = CCTE_Shafer_MEA_dev_firing_rate_mean: CCTE's Neural Network Formation Assay for Mean Firing Rate, Shafer Lab (AID 2284031)
Procedure, shortened: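 Primary rat cortical neurons on 48-well, 16-electrode MEAs (PEI-coated, laminin at plating), exposed from day 0 with compound renewed at DIV 5 and 9. Spikes recorded DIV 5, 7, 9, 12; well-mean firing rate collapsed to trapezoidal AUC, loss-of-signal vs DMSO.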

[7] = CCTE_Shafer_MEA_dev_per_burst_spike_percent: CCTE's Neural Network Formation Assay for Percent of Spikes in a Burst, Shafer Lab (AID 2284032)
Procedure, shortened: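 Rat primary cortical neurons on 16-electrode MEA wells, dosed from plating day 0 for 12 days with renewal on DIV 5 and 9; spikes-in-bursts percentage averaged over bursting electrodes, collapsed as AUC across days 5, 7, 9, 12; loss direction versus DMSO.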

[8] = CCTE_Shafer_MEA_dev_active_electrodes_number: CCTE's Neural Network Formation Assay for Number of Active Electrodes, Shafer Lab (AID 2284040; active means hit-call score of the fitted dose curve at least 0.9, where 1 is the maximum)
Procedure, shortened: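 Rat cortical primary cultures, 1.5 x 10^5 cells/well, PEI-coated MEA, laminin drop. Continuous exposure DIV 0–12; full media/compound change DIV 5, 9. Readout: electrodes with mean firing ≥5 spikes/min; AUC across days; loss vs DMSO.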

[9] = CCTE_Shafer_MEA_dev_burst_rate: CCTE's Neural Network Formation Assay for Burst Rate, Shafer Lab (AID 2284042)
Procedure, shortened: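 Developmental network assay measuring how 12-day exposure of rat cortical neuron cultures alters bursting on extracellular MEA recordings. Values are AUC of well-mean burst rate across four recording days, relative to DMSO vehicle.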

[10] = CCTE_Shafer_MEA_dev_bursting_electrodes_number: CCTE's Neural Network Formation Assay for Number of Bursting Electrodes, Shafer Lab (AID 2284043; active means hit-call score of the fitted dose curve at least 0.9, where 1 is the maximum)
Procedure, shortened: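 Primary rat cortical neurons plated on 16-electrode MEA wells, exposed from day 0 with compound renewed at DIV 5 and 9. Electrodes bursting ≥1 burst per 2 min counted on days 5, 7, 9 and 12; trapezoidal AUC across days, fitted for loss versus DMSO.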

[11] = CCTE_Shafer_MEA_dev_per_burst_interspike_interval: CCTE's Neural Network Formation Assay for Burst Interspike Interval, Shafer Lab (AID 2284044);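 further: mean spike spacing inside bursts as AUC over recordings on days 5 7 9 12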
Procedure, shortened: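 Spontaneous activity of maturing rat cortical networks is recorded on DIV 5, 7, 9 and 12 under chronic compound exposure beginning at plating. Endpoint: burst interspike interval well-mean, collapsed into trapezoidal AUC and fitted in the negative direction relative to DMSO.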

[12] = CCTE_Shafer_MEA_dev_burst_duration_mean: CCTE's Neural Network Formation Assay for Mean Burst Duration, Shafer Lab (AID 2284045)
Procedure, shortened: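 Primary rat cortical neurons on 48-well 16-electrode MEA plates, exposed from day 0 with renewal at DIV 5 and 9; spontaneous activity recorded on days 5, 7, 9, 12. Well-mean burst duration across bursting electrodes, collapsed as trapezoidal AUC; DMSO baseline.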

[13] = CCTE_Shafer_MEA_dev_interburst_interval_mean: CCTE's Neural Network Formation Assay for Mean Interburst Interval, Shafer Lab (AID 2284046);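 further: well-mean interburst interval of bursting electrodes as AUC over four recording days; curve fitted for decrease in interburst interval relative to DMSO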
Procedure, shortened: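 Network formation assay in primary rat cortical cultures, exposed from DIV 0 to 12. Mean interburst interval per well, integrated as AUC over four recordings.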

[14] = CCTE_Shafer_MEA_dev_inter_network_spike_interval_mean: CCTE's Neural Network Formation Assay for Mean Inter-network Spike Interval, Shafer Lab (AID 2284047)
Procedure, shortened: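 Compound was given at plating to primary rat cortical neurons and renewed with full medium changes on DIV 5 and 9. Extracellular activity was recorded on days 5, 7, 9, 12; AUC values were fitted for loss relative to DMSO control.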

[15] = CCTE_Shafer_MEA_dev_network_spike_number: CCTE's Neural Network Formation Assay for Number of Network Spikes, Shafer Lab (AID 2284048)
Procedure, shortened: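 Primary rat cortical neurons on PEI/laminin 48-well MEA plates, dosed from plating day 0 for 12 days, renewed at DIV 5 and 9. Network spike counts recorded DIV 5, 7, 9, 12, collapsed as trapezoidal AUC; DMSO baseline.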

[16] = CCTE_Shafer_MEA_dev_spike_duration_mean: CCTE's Neural Network Formation Assay for Mean Spike Duration, Shafer Lab (AID 2284051);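 further: mean network spike duration pooled as area under curve over DIV 5 to 12 recordings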
Procedure, shortened: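 With DMSO as baseline, loss of mean network spike duration was scored from extracellular recordings of rat cortical neurons on MEA plates. Exposure spanned plating to DIV 12; the four recording days were collapsed into one AUC value.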

[17] = CCTE_Shafer_MEA_dev_network_spike_duration_std: CCTE's Neural Network Formation Assay for Standard Deviation of Network Spike Duration, Shafer Lab (AID 2284052);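 further: area under curve of spike duration SD across recording days 5 to 12; hits are decreases in network spike duration SD versus DMSO vehicle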
Procedure, shortened: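 Developing networks of rat cortical neurons were exposed over twelve days in vitro on 48-well MEA plates. Trapezoidal AUC of recordings (DIV 5–12) was analysed for signal loss relative to DMSO vehicle.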

[18] = CCTE_Shafer_MEA_dev_per_network_spike_spike_number_mean: CCTE's Neural Network Formation Assay for Mean Number of Spikes in a Network Spike, Shafer Lab (AID 2284053)
Procedure, shortened: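 First, rat cortical cells (1.5 x 10^5/well) were seeded onto MEA wells; second, dosing began at plating and was refreshed on DIV 5 and 9; finally, network-spike spike counts across DIV 5–12 were summarized as AUC.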

[19] = CCTE_Shafer_MEA_dev_per_network_spike_spike_percent: CCTE's Neural Network Formation Assay for Percent of Spikes in a Network Spike, Shafer Lab (AID 2284054)
Procedure, shortened: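 Rat primary cortical neurons were grown on 48-well MEA plates (16 electrodes/well), exposed from plating day 0 through day 12, with treatment renewed on DIV 5 and 9. Percent of spikes within 0.05 s network-spike peaks was measured, summarised as AUC across days 5, 7, 9, 12.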

[20] = UKN5_HCS_SBAD2_cell_viability: Viability Assessment in the University of Konstanz (UKN) Leist Lab Neurite Outgrowth Assay in human iPSC-derived immature Dorsal Root Ganglia Neurons (UKN5) (AID 2284056)
Procedure, shortened: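 iPSC-derived immature peripheral neurons (SBAD2) seeded on Matrigel with CHIR99021, SU5402 and DAPT, dosed 1 h later for 24 h. Viability from Hoechst H-33342 and calcein-AM live staining, high-content imaging; bidirectional fit versus DMSO.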

[21] = CCTE_Shafer_MEA_dev_LDH: CCTE's Lactate Dehydrogenase Assay for Cytotoxicity in the Neural Network Formation Assay, Shafer Lab (AID 2284068; active means hit-call score of the fitted dose curve at least 0.9, where 1 is the maximum;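 further: exposure for twelve days from plating with re-dosing on DIV 5 and 9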)
Procedure, shortened: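 Developing rat cortical networks on MEA plates are exposed to compound for 12 days from plating. LDH activity is measured spectrophotometrically, with DMSO as baseline.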

[22] = UKN5_HCS_SBAD2_neurite_outgrowth: University of Konstanz (UKN) Leist Lab Neurite Outgrowth Assay in human iPSC-derived immature Dorsal Root Ganglia Neurons (UKN5) (AID 2284070); conditions: actives raise or lower the signal
Procedure, shortened: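 Human iPSC-derived immature DRG neurons (SBAD2) on Matrigel with CHIR99021 (1.5 uM), SU5402 (5 uM), DAPT (5 uM); compounds added 1 h post-seeding for 24 h. Calcein-AM neurite area imaged; bidirectional fit vs DMSO.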

[23] = CCTE_Shafer_MEA_dev_mutual_information_norm: CCTE's Neural Network Formation Assay for Mutual Information Normalization, Shafer Lab (AID 2284091)
Procedure, shortened: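 Primary rat cortical neurons on PEI-coated 48-well MEA plates, 1.5 x 10^5 cells/well, exposed from day 0 through day 12 with re-dosing at DIV 5 and 9. Mutual information between electrodes recorded days 5, 7, 9, 12; trapezoidal AUC, loss-of-signal fit versus DMSO.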

[24] = CCTE_Shafer_MEA_dev_correlation_coefficient_mean: CCTE's Neural Network Formation Assay for Mean Correlation Coefficient, Shafer Lab (AID 2284093)
Procedure, shortened: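 Extracellular firing from rat cortical networks on 48-well MEAs, DMSO-referenced, negative fitting direction. Compound present from plating to DIV12; mean pairwise correlation per well integrated over DIV5–12 recordings by trapezoidal AUC.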

[25] = UKN2_HCS_IMR90_neural_migration: University of Konstanz (UKN) Leist Lab Neural Crest Cell Migration Assay in human induced IMR90 Pluripotent Stem Cells (UKN2) (AID 2284204); conditions: actives raise or lower the signal
Procedure, shortened: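 iPSC-derived IMR90 neural crest cells seeded around stoppers on PLO/laminin/fibronectin; migration started in N2-S medium with EGF/FGF, compounds added after 24 h for 24 h. Migration into cell-free area imaged after calcein-AM/Hoechst staining; bidirectional fit versus DMSO.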

[26] = UKN4_HCS_LUHMES_neurite_outgrowth: University of Konstanz (UKN) Leist Lab Neurite Outgrowth Assay in human LUHMES cells (UKN4) (AID 2284206); conditions: actives raise or lower the signal
Procedure, shortened: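 LUHMES neuronal precursors differentiated 2 days, replated without cAMP/GDNF, then exposed to chemicals for 24 h. Neurite area imaged by high-content microscopy after calcein-AM staining; Hoechst H-33342 marks viability. Bidirectional fit versus DMSO.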

[27] = IUF_NPC1b_proliferation_BrdU_72hr: Leibniz Research Institute for Environmental Medicine (IUF) 72-hour Neural Progenitor Cell Bromodeoxyuridine (BrdU) Proliferation Assay (NPC1b) (AID 2284207)
Procedure, shortened: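 BrdU luminescence ELISA quantified DNA synthesis over the last 16 h of a 72 h exposure, fitted against DMSO. Primary hNPC spheres from gestational week 16-19 cortex grown with EGF/FGF at 37C, pH 7.2-7.6.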

Measured: outcome

CC(C)(C)NCC(O)c1cc(O)cc(O)c1 (configuration not stated)
inactive: all assays above
